Shown are actives, neighbours in structure and some others; about 1.2% of the full set was active somewhere.
TcdB GH inh – TcdB glycohydrolase inhibitors, primary screen, biochemical, single point, plate reader. TcdB glycohydrolase enzymatic assay. inhibition, % at 9.99 µM. 350,000 compounds, 0.24% hits. AID 652162, 2013; in the data active = inhibition above about 10%
ugtP null kill – growth inhibition of ugtP-null S. aureus, primary screen, RN4220 ugtP deletion, OD600; 330,000 compounds, 0.54% hits; 16 h; growth inhibition, % (concentration not given with the values); in the data active = growth inhibition above about 68%;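 also: plate controls were untreated wells for no effect and antibiotic for full effect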
PfHsp40 yeast – rescue of yeast from PfHsp40 toxicity, primary screen, S. cerevisiae, ATP luminescence. S. cerevisiae expressing PfHsp40, growth rescue. growth rescue, % at 12.5 µM. 340,000 compounds, 0.68% hits; in the data active = growth rescue above about 28%, passing the limit was not always enough;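 also: yeast W303a lacking pdr1 and pdr3 grown in galactose medium; growth measured after three days at 30 °C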
Sa RN4220 lethal – growth inhibition of S. aureus RN4220, primary screen, OD600; 16 h; inhibition, % (concentration not given with the values); 330,000 compounds, 0.33% hits; in the data active = inhibition above about 85%;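 also: plate controls were untreated cells for no effect and reference antibiotic for full effect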
PrP UTR inh – inhibition of PrP 5' UTR reporter expression; inhibition, % (no concentration beside the values); cell-based PrP 5' UTR mRNA reporter, plate reader; 340,000 compounds, 0.35% hits; in the data active = inhibition above about 52%; also: 0 = median of the neutral control wells
Active calls of the source: *; · = no result given.

SMILES | TcdB GH inh | ugtP null kill | PfHsp40 yeast | Sa RN4220 lethal | PrP UTR inh
C=CCn1c(COc2ccccc2)nnc1SCC(=O)N/N=C/c1ccc(C)cc1 | · | · | -0.2 | · | -13.8
CCCCCc1ccc(OCCC[n+]2ccccc2)c(CCCCC)c1 | 3.8 | 100.1* | 5.7 | 99.0* | -12.0
CO[C@H]1CN(C)C(=O)c2cc(NC(=O)C3CC3)ccc2OC[C@H](C)N(C)C[C@H]1C | -1.5 | · | · | · | ·
C[C@@H]1CN([C@@H](C)CO)C(=O)c2cccc(NS(=O)(=O)c3cn(C)cn3)c2O[C@@H]1CN(C)Cc1ccc(C(F)(F)F)cc1 | 0.6 | · | · | · | ·
CCCCCC(=O)NC(=S)Nc1ccc(N2CCOCC2)cc1 | 0.8 | 91.1* | 1.5 | 1.0 | -20.5
C[C@@H]1CN([C@H](C)CO)C(=O)c2cccc(NC(=O)c3ccc(-c4nccs4)cc3)c2O[C@@H]1CN(C)C(=O)Nc1ccc(F)cc1 | -0.4 | · | · | · | ·
COCC(=O)Nc1ccc2c(c1)C(=O)N(C)C[C@H](OC)[C@@H](C)CN(C(C)=O)[C@@H](C)CO2 | -1.9 | · | · | · | ·
CCOC(=O)C(O)(c1ccc(NC(=S)NC(=O)c2ccc(Cl)cc2Cl)cc1)C(F)(F)F (stereo not drawn) | · | 83.7* | 1.3 | 24.0 | -2.8
Cc1nn(C)cc1C=NNC(=S)Nc1ccccc1 | · | 0.4 | · | -0.4 | ·
Cc1ccccc1C(C(=O)NC1CCCCC1)N(C(=O)c1ccccn1)c1cccnc1 (stereo not drawn) | 13.8* | -73.4 | -0.9 | 4.3 | -23.4
COc1ccc(C(=O)NN=Cc2ccc(OC)c(OS(=O)(=O)c3ccccc3)c2)cc1 | · | -13.2 | · | -2.9 | ·
O=C(N/N=C/c1c(O)n(Cc2ccc(F)cc2)c(=O)[nH]c1=O)c1ccccc1O | 5.5 | 4.2 | 55.4* | -1.0 | -29.1
O=S(=O)(c1c(F)cccc1F)N(CCc1ccc(F)cc1)C[C@@H](O)COCc1ccccc1 | -6.2 | · | 114.4* | · | 0.9
Cc1cccc(NC2=Nc3ccccc3N3C2=Nc2c(c(C)nn2-c2ccccc2)C3c2ccc(O)c(O)c2)c1 (stereo not drawn) | · | 97.4* | 4.0 | 47.1 | -11.0
COc1ccc(/C=C/C(=O)Nc2ccc(OC)nc2)cc1 | 1.8 | 14.3 | 2.8 | 2.7 | -19.3
O=C(N[C@@H](Cc1c[nH]c2ccccc12)C(=O)O)C1CCN(S(=O)(=O)c2cccs2)CC1 | 10.5* | -1.5 | -2.5 | -4.5 | ·
COc1ccc(NC(=O)N(C)C[C@@H]2Oc3ccc(NS(=O)(=O)c4ccccc4)cc3C(=O)N([C@H](C)CO)C[C@@H]2C)cc1 | 1.1 | · | · | · | ·
C(=N\Nc1nncc2ccccc12)/c1ccccn1 | -0.7 | · | 413.0* | · | 45.1
Cc1ccc(S(=O)(=O)Oc2ccccc2/C=N/NC(=O)c2nn(C)cc2[N+](=O)[O-])cc1 | · | · | 0.6 | · | -18.3
COc1ccc(CC(C)=NNC(=O)c2cccnc2)cc1 | · | -2.0 | · | 0.6 | ·
C[C@H](CO)N1C[C@H](C)[C@H](CN(C)C(=O)CC2CC2)Oc2cc(C#C[C@@H](C)O)ccc2S1(=O)=O | -3.2 | · | · | · | ·
O=C(C1CC1)N1CC2(C1)[C@H](c1ccccc1)[C@@H](CO)N2S(=O)(=O)c1ccccc1 | 0.4 | · | · | · | ·
CCNC(=O)[C@H]1[C@H](CO)[C@H]2Cn3c(ccc(-c4ccccc4)c3=O)[C@H]2N1Cc1ccc2c(c1)OCO2 | 2.3 | · | · | · | ·
CC(=O)Nc1ccc(C)cc1 | 0.4 | 2.8 | -1.4 | 4.0 | -24.2
CC(C)(C)c1ccc(C=NOCC(=O)NCc2ccc(F)cc2)cc1 | · | 43.1 | · | -7.0 | ·
SMILES | TcdB GH inh | ugtP null kill | PfHsp40 yeast | Sa RN4220 lethal | PrP UTR inh
O=C(NN=Cc1ccccn1)c1cccc([N+](=O)[O-])c1 | · | -0.5 | · | 1.2 | ·
COc1ccc(CCNc2ccc(C(CC(N)=O)NC(=O)c3ccccc3)cc2[N+](=O)[O-])cc1 (stereo not drawn) | · | -9.5 | 2.8 | 5.5 | -19.4
CCOC(=O)c1ccc(N2C(=O)CC(N(C)CCc3ccc(OC)c(OC)c3)C2=O)cc1 (stereo not drawn) | · | -2.3 | 557.8* | -6.0 | -3.4
Cc1cccc(/C(N)=N/OC(=O)Cc2cccc3ccccc23)c1 | 0.6 | 5.0 | -0.9 | -1.1 | -7.9
CC(=NOCC(=O)NCCCCCCNC(=O)CON=C(C)c1cccs1)c1cccs1 | · | 9.8 | · | -4.9 | ·
O=C(NN=Cc1ccc([N+](=O)[O-])o1)c1cn(-c2ccccc2)nc1-c1ccccc1 | · | 99.3* | · | 99.5* | ·
COc1ccc(NC(=O)C(=O)NCCN2CCN(C(=O)c3cccs3)CC2)cc1 | · | 11.5 | 57.6* | 3.4 | -16.6
CC(=O)Nc1cccc2cc(S(=O)(=O)O)ccc12 | -0.2 | · | · | · | ·
C[C@@H]1CN([C@H](C)CO)C(=O)CCCn2nncc2CO[C@@H]1CN(C)C(=O)Nc1ccc(F)cc1 | 0.7 | · | · | · | ·
CCCC(=O)Nc1ccc2c(c1)C(=O)N(C)C[C@H](OC)[C@@H](C)CN(Cc1ccccn1)[C@@H](C)CO2 | -2.0 | · | · | · | ·
CCOC(=O)C1=C(c2ccccc2)NC(N)=NC1c1ccc(OCc2ccc(Cl)cc2)c(OC)c1 (stereo not drawn) | 0.6 | 71.3 | 0.2 | 99.1* | -26.4
O=C(N[C@@H](Cc1c[nH]c2ccccc12)C(=O)O)C1CCN(S(=O)(=O)c2ccc(Cl)cc2)CC1 | 0.5 | 7.7 | 0.4 | 3.6 | -21.0
CCCc1cc(C(N)=O)c(NC(=O)c2cc(C)on2)s1 | 2.2 | -6.0 | 178.4* | 6.2 | -20.6
Clc1ccc(OCCSc2ncccn2)c2ccccc12 | · | 95.7* | -0.4 | 1.6 | -30.4
Cc1nc2ccc(C(=O)Nc3ccccc3Cl)cc2s1 | 1.8 | 5.8 | 76.6* | 5.1 | -45.5
O=C(NCc1ccncc1)[C@@H]1CCCN1C(=O)[C@H]1CCCN1C(=O)c1cccs1 | 1.1 | · | · | · | ·
CC(=O)N1CCN(c2ccc(NC(=S)NC(=O)c3ccc(C)c([N+](=O)[O-])c3)cc2)CC1 | -0.2 | 90.1* | 0.1 | 3.6 | -15.1
ONC(=Nc1ccccc1Cl)c1ccccc1Cl | 16.6* | · | -0.1 | · | -26.0
O=c1nc(N/N=C/c2ccccn2)cn[nH]1 | -3.9 | · | 617.2* | · | -9.1
Cc1ccnc(NC(c2ccccc2)c2ccc3cccnc3c2O)c1 (stereo not drawn) | 0.6 | 2.4 | 153.7* | 28.2 | -8.4
COc1ccc(CNCCc2ccc3c(c2)OCO3)cc1Br | 11.1* | · | 0.7 | · | ·
CCCc1cc(C(N)=O)c(NC(=O)c2ccoc2C)s1 | 0.1 | -20.8 | 9.2 | 2.3 | -0.5
COc1ccc(C(=O)Nc2ccc3c(c2)C(=O)N(C)[C@@H]2CC[C@H](CC(=O)NCC4CC4)O[C@@H]2CO3)cc1 | 14.9* | · | · | · | ·
CC(C)Cn1c(=O)n(C)c(=O)c2[nH]cnc21 | 0.6 | 0.8 | 37.3* | 3.8 | -24.7
Cc1noc(C)c1S(=O)(=O)N(C)C[C@@H]1Oc2ccc(NC(=O)CCCN(C)C)cc2CC(=O)N([C@@H](C)CO)C[C@H]1C | 0.4 | · | · | · | ·
SMILES | TcdB GH inh | ugtP null kill | PfHsp40 yeast | Sa RN4220 lethal | PrP UTR inh
COC(=O)C[C@H]1CC[C@H]2[C@@H](COc3ccc(NC(=O)c4ccc(OC)cc4)cc3C(=O)N2C)O1 | 0.9 | · | · | · | ·
Cc1cc(C)c(C)c(S(=O)(=O)N2CCCCC2C(=O)O)c1C (stereo not drawn) | 15.0* | -2.7 | -1.3 | 6.6 | -25.7
CO[C@H]1CN(C)C(=O)c2ccc(NC(=O)Nc3cc(F)ccc3F)cc2OC[C@@H](C)N(C(=O)c2ccccn2)C[C@@H]1C | -0.7 | · | · | · | ·
Cn1c2c(c(=O)n(C)c1=O)[C@@]1(C(=O)Nc3ccccc31)C(C#N)=C(N)O2 | -7.7 | 29.1 | 1.0 | 87.0* | -15.6
CC(C)OC(=O)C(=O)NNc1ccccc1 | 14.8* | 3.3 | 1.5 | -2.6 | -73.5
O=C(N/N=C/c1c(O)n(Cc2ccccc2)c(=O)[nH]c1=O)c1ccccc1O | · | 3.5 | 96.6* | 3.3 | -28.1
C[C@H](CO)N1C[C@H](C)[C@@H](CN(C)S(C)(=O)=O)Oc2ncc(C#CC3CC3)cc2C1=O | 1.0 | · | · | · | ·

Screens as filed in PubChem BioAssay.
